In PubChem BioAssay (NCATS):
“And” between values parts separate entries of the source, which are not always exact repeats. Equal entries are not always repeated. Inconclusive results are not listed. The source made the active and inactive calls. Unless noted, calls come from the whole dose curve; as a rule, active = well fitted curve in the direction sought with a large enough effect; inconclusive = small, poorly fitted or top-dose-only effect, or another doubt; inactive = no such curve, though single readings can be large; an effect the other way counts as inactive or inconclusive.

What was measured:
[1] = Vero cells viability qHTS for Zika virus inhibitors (AID 1347167); note: % is set by controls: 0 for no effect and ±100 for the full control effect
Method in brief: (§1)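 To flag cytotoxic protease inhibitors, viability is measured by ATP-dependent luminescence (CellTiter Glo) after cells attached overnight receive compound for 24 to 48 hours in DMEM with 4% FBS.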

[2] = HepG2 cells viability qHTS for Zika virus inhibitors (AID 1347168); note: % is set by controls: 0 for no effect and ±100 for the full control effect
Method in brief: as §1

[3] = qHTS to identify inhibitors of the type 1 interferon - major histocompatibility complex class I in skeletal muscle: primary screen against the NCATS Pharmaceutical Collection (AID 1347407);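 note: luminescence of HiBiT knocked into endogenous HLA-B as interferon-induced MHC class I level; % is set by controls: 0 for no effect and ±100 for the full control effect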
Method in brief: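 Luminescence from HiBiT-tagged endogenous HLA-B*08:01 served as the read-out of IFN-beta-induced MHC class I in CRISPR-engineered C25cl48 myoblasts. Cells received 4 ng/ml IFN-beta plus compound (high final 46 uM, […]) for 24 h.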

[4] = qHTS to identify inhibitors of the type 1 interferon - major histocompatibility complex class I in skeletal muscle: primary screen against the NCATS Mechanism Interrogation Plate v5.0 (MIPE) Libary (AID 1347411);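 note: plate controls were vehicle for no effect and reference inhibitor for full effect; nearly all actives have a fitted effect of over 65% in size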
Method in brief: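 Luminescence from CRISPR HiBit-tagged endogenous HLA-B in human myoblasts reported MHC class I level after 24 h of IFN-beta (4 ng/ml) plus compound. Compounds ran as 11-point 1:3 series, top 46 uM final.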

[5] = Primary qHTS for inhibitors of La Crosse Virus (LACV) - induced cell death in SH-SY5Y cells (AID 1508616);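 note: top concentration of the series differs between compounds; 0% = infected DMSO wells and 100% = uninfected DMSO wells; higher means more rescue of cells from virus-induced death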
Method in brief: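 Rescue of virus-induced death was read as ATPLite luminescence after 6 days at 37C, scaled between DMSO wells with LACV and without virus. Cells were SH-SY5Y, 6000/well, infected at 0.01 MOI after compound addition.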

[6] = target: Calcium and integrin-binding protein 1 (Homo sapiens) (UniProt Q99828); assay: Primary qHTS for Identification of Calcium Integrin Binding Protein 1 (CIB1) Competitor (AID 1508620);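 note: GST tagged CIB1 binding a fluorescein labelled alphaIIb integrin peptide tracer; top concentration of the series differs between compounds; % is set by controls: 0 for no effect and ±100 for the full control effect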
Method in brief: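 Fluorescence polarization competition: CIB1-GST (1 uM final) preincubated with compound 15 min at room temperature, then FITC-labeled alphaIIb peptide (100 nM final) added for another 15 min. Polarization read at Ex 480/Em 540.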

[7] = qHTS to identify inhibitors of the type 1 interferon - major histocompatibility complex class I in skeletal muscle: primary screen against the NCATS LOPAC collection (AID 1347405)
Method in brief: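 After 24 h at 37 C with compounds (7-point, 1:4.3 dilutions, 46 uM top final) plus 4 ng/ml IFN-beta, luminescence from lytic HiBiT detection was measured. HLA-B*08:01 in C25cl48 myoblasts carried an endogenous C-terminal HiBiT tag; medium lacked dexamethasone.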

[8] = qHTS for inhibitors of adenylyl cyclases using a fission yeast platform: a pilot screen against the NCATS LOPAC library (AID 1347410);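 note: plate controls were DMSO vehicle for no effect and DPI positive control for full effect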
Method in brief: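 Fission yeast qHTS: CHP2027 cells (AC9-GNAS-PDE4D2, fbp1-GFP), 5x10^6 cells/mL working density, EMM + His/Lys/Ura; LOPAC at up to 57 µM final; 18 h dark, 30C; GFP by laser cytometry. DPI positive control, DMSO vehicle.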

[9] = target: Protein phosphatase 1D (Homo sapiens) (UniProt O15297); assay: RapidFire Mass Spectrometry qHTS Assay for Modulators of WT P53-Induced Phosphatase 1 (WIP1) (AID 1347424);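 note: amount of dephosphorylated VEPPL-S-QETFS peptide product formed by WIP1; series mostly up to about 63 µM; plate controls were DMSO wells for no effect and GSK830371 inhibitor control at 10 µM for full effect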
Method in brief: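 Mass-spectrometric measurement of dephosphorylated peptide after a 5 min room-temperature reaction of 10 nM WIP1 with 2 uM phosphopeptide, following 1 h compound preincubation in 30 mM MgCl2 buffer.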

[10] = target: Protein phosphatase 1D (Homo sapiens) (UniProt O15297); assay: Rhodamine-PBP qHTS Assay for Modulators of WT P53-Induced Phosphatase 1 (WIP1) (AID 1347425); note: % of control where 0% means no effect
Method in brief: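 5 nM WIP1 + 10 uM Rh-PBP, 50 mM Tris pH 7.5, 30 mM MgCl2, 1 mM TCEP, 0.1 mM EGTA, BSA; cpds pinned, 1 hr RT; + 10 uM phosphopeptide; fluorescence 1-min reads x 11 min; delta = f1 - f0.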

[11] = Validation qHTS assay for inhibitors of Activation Induced Cytidine Deaminase (AID): UDG Counterscreen signal (AID 1347427); note: 0% is about no effect
Method in brief: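 Fluorescence at 560 nm excitation, 665 nm emission reports UDG signal after 250 mM NaOH (2x) addition and 30 min. Enzymes (AID 1 uM, UDG 2 U/mL, at 4/3x) preincubated 10 min with compound, then 4 h with 4x 250 nM DJC20/DJC23 substrate at room temperature.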

[12] = Counterscreen qHTS for small molecule stabilizers of the endoplasmic reticulum resident proteome: GLuc-NoTag assay (AID 1508627); note: potency is the fitted concentration of half-maximal effect
Method in brief: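 Secreted GLuc lacking the SERCaMP modification is measured in SH-SY5Y cells exposed to compound for 19 h and then to thapsigargin (100 nM, 4 h) to deplete ER calcium; hits retested at 11 concentrations, up to 76.6 uM.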

[13] = Confirmatory qHTS for small molecule stabilizers of the endoplasmic reticulum resident proteome: Secreted ER Calcium Modulated Protein (SERCaMP) assay (AID 1508628); note: potency is the fitted concentration of half-maximal effect; nearly all actives have a fitted effect of over 40% in size
Method in brief: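 Reporter secretion upon ER calcium depletion (100 nM thapsigargin, 4 h, 37C) is measured as medium luminescence with coelenterazine, after 16 h compound pretreatment of SH-SY5Y-GLuc-SERCaMP cells; primary at three concentrations up to 38.3 uM, follow-up at 11 (up to 76.6 uM).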

[14] = Cell Viability qHTS for small molecule stabilizers of the endoplasmic reticulum resident proteome (AID 1508629); settings: cell viability counter-screen, 100 nM thapsigargin for final 4 h
[15] = Primary qHTS for small molecule stabilizers of the endoplasmic reticulum resident proteome: Secreted ER Calcium Modulated Protein (SERCaMP) assay (AID 1508630); note: potency is the fitted concentration of half-maximal effect
Method in brief: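 The SH-SY5Y reporter protocol was run at 3 concentrations up to 38.3 uM (primary) or 11 concentrations (follow-up): 16 h compound, 100 nM thapsigargin for 4 h, then extracellular luciferase luminescence.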

[16] = A High-Content qHTS Against Drug Library for the Identification of Small Molecules that Inhibit DYT1 Early Onset Primary Dystonia-Associated Cell Pathology (AID 1645839; calls by dose curve; note: series mostly up to about 46 µM)
Method in brief: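 Induced EGFP-delE TorsinA cells are imaged after 48 h of compound treatment. Punctate fusion-protein distribution gives the %pathology value, while nuclei counts flag toxicity. Wild-type EGFP-hTOR1A cells define the normal pattern.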

[17] = Tertiary RLuc qRT-PCR qHTS assay for Zika virus inhibitors (AID 1347169); note: top concentration of the series differs between compounds; % is set by controls: 0 for no effect and ±100 for the full control effect; nearly all actives have a fitted effect of over 55% in size
Method in brief: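 Vero, 1,000 cells/well, o/n 37 C; cpd pinned in DMSO; ZIKV-RLuc Cambodian, MOI 1-2, 48-72 h 37 C; live-cell RLuc substrate, lum read at 1-1.5 h.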

[18] = target: Calcium and integrin-binding protein 1 (Homo sapiens) (UniProt Q99828); assay: Validation qHTS for Identification of Calcium Integrin Binding protein 1 (CIB1) Competitor (AID 1508618); note: % is set by controls: 0 for no effect and ±100 for the full control effect
Method in brief: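 Displacement of FITC-alphaIIb peptide (100 nM) from CIB1-GST (1 uM) is monitored by polarization in quantitative HTS format; buffer carries 5 mM CaCl2 and 125 mM NaCl at pH 7.4, incubations are at room temperature.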

[19] = target: Single-stranded DNA cytosine deaminase (Homo sapiens) (UniProt Q9GZX7); assay: Validation qHTS assay for inhibitors of Activation Induced Cytidine Deaminase (AID): AID signal (AID 1347429); note: % is set by controls: 0 for no effect and ±100 for the full control effect
Method in brief: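 Compounds (final up to 114 uM) preincubated with AID plus UDG; 250 nM DJC20/DJC23 substrate mix (4x stock) added, 4 hr at room temperature, then NaOH, 30 min. Read 1 fluorescence at 540 nm excitation, 590 nm emission.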

[20] = target: Calcium and integrin-binding protein 1 (Homo sapiens) (UniProt Q99828); assay: Confirmatory qHTS for Identification of Calcium Integrin Binding Protein 1 (CIB1) Competitor (AID 1508617); note: % is set by controls: 0 for no effect and ±100 for the full control effect; nearly all actives have a fitted effect of over 65% in size
Method in brief: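 Confirmatory qHTS measures displacement of a FITC-alphaIIb peptide (100 nM) from CIB1-GST (1 uM) by fluorescence polarization. Calcium-containing HEPES buffer, pH 7.4; two 15 min room-temperature incubations.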

Sequence of Single-stranded DNA cytosine deaminase (Homo sapiens) (Q9GZX7 whole entry, looked up): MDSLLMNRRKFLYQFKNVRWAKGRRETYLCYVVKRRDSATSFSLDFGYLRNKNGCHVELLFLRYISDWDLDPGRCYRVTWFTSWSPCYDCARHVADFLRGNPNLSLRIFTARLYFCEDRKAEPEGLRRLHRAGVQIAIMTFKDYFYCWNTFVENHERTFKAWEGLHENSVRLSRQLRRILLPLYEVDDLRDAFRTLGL
Sequence of Calcium and integrin-binding protein 1 (Homo sapiens) (Q99828 whole entry, looked up): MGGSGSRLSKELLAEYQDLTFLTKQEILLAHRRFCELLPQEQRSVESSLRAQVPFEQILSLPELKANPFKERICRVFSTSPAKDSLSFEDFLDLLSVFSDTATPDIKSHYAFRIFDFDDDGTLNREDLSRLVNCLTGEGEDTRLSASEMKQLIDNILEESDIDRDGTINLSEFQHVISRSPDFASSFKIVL
Sequence of Protein phosphatase 1D (Homo sapiens) (O15297 whole entry, looked up): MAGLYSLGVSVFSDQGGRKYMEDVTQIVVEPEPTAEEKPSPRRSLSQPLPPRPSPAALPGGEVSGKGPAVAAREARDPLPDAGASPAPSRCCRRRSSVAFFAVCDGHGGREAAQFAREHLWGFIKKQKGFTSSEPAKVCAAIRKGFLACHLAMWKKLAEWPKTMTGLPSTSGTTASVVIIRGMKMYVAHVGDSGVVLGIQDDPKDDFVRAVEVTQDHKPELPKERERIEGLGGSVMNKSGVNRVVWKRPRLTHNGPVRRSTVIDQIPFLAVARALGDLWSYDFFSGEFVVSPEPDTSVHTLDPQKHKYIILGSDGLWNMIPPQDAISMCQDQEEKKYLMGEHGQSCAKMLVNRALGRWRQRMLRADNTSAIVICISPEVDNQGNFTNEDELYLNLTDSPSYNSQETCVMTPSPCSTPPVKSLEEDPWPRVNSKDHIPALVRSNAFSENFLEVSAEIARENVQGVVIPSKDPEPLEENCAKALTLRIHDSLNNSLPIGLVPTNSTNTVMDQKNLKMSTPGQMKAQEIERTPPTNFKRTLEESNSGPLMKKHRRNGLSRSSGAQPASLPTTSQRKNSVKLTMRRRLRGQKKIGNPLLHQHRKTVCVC

CCCc1nc2c(C)cc(-c3nc4ccccc4n3C)cc2n1Cc1ccc(-c2ccccc2C(=O)O)cc1
inactive: outcome [1] | outcome [2] | outcome [3] | Potency [4] | outcome [5] | outcome [6]

OC(CCN1CCCCC1)(c1ccccc1)C1CC2C=CC1C2 (stereo unspecified)
active: Potency [13] 15.8 µM and 22.4 µM | Potency [15] 10 µM
inactive: Potency [7] | outcome [3] | outcome [8] | Potency [4] | Potency [9] | outcome [10] | outcome [11] | outcome [5] | outcome [6] | Potency [12] | max response [14] 24.4% | Potency [16]

COc1ccccc1-c1cccc(-c2c(O)c3cc(C#N)c(Cl)cc3[nH]c2=O)c1
inactive: outcome [1] | outcome [2] | Potency [15]

CCCCNc1cc(C(=O)O)cc(S(N)(=O)=O)c1Oc1ccccc1
inactive: outcome [1] | outcome [2] | Potency [17] | Potency [7] | outcome [3] | outcome [8] | Potency [4] | Potency [9] | outcome [10] | outcome [11] | outcome [5] | Potency [16]

Cc1[nH]c(=O)c(C#N)cc1-c1ccc2nccn2c1
inactive: outcome [1] | outcome [2] | Potency [17] | Potency [7] | outcome [3] | outcome [8] | Potency [4] | Potency [9] | outcome [10] | outcome [11] | outcome [5] | Potency [18] | outcome [6] | Potency [12] | max response [14] 9.8% | Potency [15] | Potency [16]

Cc1cn[nH]c1
inactive: Potency [7] | outcome [3] | outcome [8] | Potency [4] | Potency [9] | outcome [10] | outcome [11] | outcome [5] | outcome [6] | Potency [15] | Potency [16]

CN1CCN(CCCN2c3ccccc3Sc3ccc(C(F)(F)F)cc32)CC1
inactive: outcome [1] | Potency [7] | outcome [8] | Potency [9] | outcome [10] | outcome [11] | outcome [5] | Potency [15]

COc1ccc(-c2ccc3c(N4CCOCC4)nc(N4C[C@@H](C)O[C@@H](C)C4)nc3n2)cc1CO
active: Potency [15] 14.9 µM
inactive: outcome [1] | outcome [2] | outcome [6] | max response [14] -27.3%

NCCc1ccc(O)c(O)c1
inactive: Potency [7] | outcome [3] | outcome [8] | Potency [4] | Potency [9] | outcome [10] | outcome [11] | outcome [5] | outcome [6] | Potency [15] | Potency [16]

Nc1nc2ccc(OC(F)(F)F)cc2s1
inactive: Potency [7] | outcome [3] | outcome [8] | Potency [4] | Potency [9] | outcome [10] | outcome [11] | outcome [5] | outcome [6] | Potency [15] | Potency [16]

CNC[C@H](O)c1cccc(O)c1
inactive: Potency [7] | outcome [3] | outcome [8] | Potency [4] | Potency [9] | outcome [10] | outcome [11] | outcome [5] | outcome [6] | Potency [15] | Potency [16]

CC(C)C[C@H](NC(=O)[C@@H](O)[C@H](N)Cc1ccccc1)C(=O)O
inactive: Potency [7] | outcome [8] | outcome [11] | outcome [5] | outcome [6]

Cc1ccc(N(CC2=NCCN2)c2cccc(O)c2)cc1
inactive: Potency [7] | outcome [3] | outcome [8] | Potency [9] | outcome [10] | outcome [11] | Potency [19] | outcome [5] | Potency [12] | Potency [15] | Potency [16]

CCc1ccc(CCOc2ccc(CC3SC(=O)NC3=O)cc2)nc1 (stereo unspecified)
inactive: outcome [3] | Potency [4] | Potency [9] | outcome [5] | outcome [6] | Potency [15] | Potency [16]

O=C(O)COCCN1CCN(C(c2ccccc2)c2ccc(Cl)cc2)CC1 (stereo unspecified)
inactive: Potency [7] | outcome [3] | outcome [8] | Potency [9] | outcome [10] | outcome [11] | outcome [5] | outcome [6] | Potency [16]

CCC(C)n1ncn(-c2ccc(N3CCN(c4ccc(OC[C@H]5CO[C@](Cn6cncn6)(c6ccc(Cl)cc6Cl)O5)cc4)CC3)cc2)c1=O (stereo partly specified)
inactive: outcome [3] | Potency [4] | Potency [9] | outcome [10] | outcome [5] | outcome [6] | Potency [15]

NC[C@H](O)c1ccc(O)c(O)c1
inactive: Potency [7] | outcome [3] | outcome [8] | outcome [10] | outcome [11] | outcome [5] | Potency [20] | outcome [6] | Potency [15] | Potency [16]

C[C@]12CCC(=O)C=C1CC[C@@H]1[C@@H]2[C@@H](O)C[C@@]2(C)[C@H]1CC[C@]2(O)C(=O)CO
inactive: Potency [7] | outcome [3] | outcome [8] | Potency [4] | Potency [9] | outcome [10] | outcome [5] | Potency [15] | Potency [16]

CCC(C)(C)C(=O)O[C@H]1C[C@@H](C)C=C2C=C[C@H](C)[C@H](CC[C@@H]3C[C@@H](O)CC(=O)O3)[C@H]21
inactive: outcome [3] | Potency [9] | outcome [10] | Potency [15]

OC(CN1CCC(Cc2ccc(F)cc2)CC1)c1ccc(Cl)cc1 (stereo unspecified)
active: Potency [12] 17.8 µM
inactive: outcome [3] | outcome [8] | Potency [9] | outcome [10] | outcome [11] | Potency [19] | outcome [5] | Potency [18] | outcome [6] | max response [14] -25.9% | Potency [15] | Potency [16]

N[C@@H]1CONC1=O
inactive: Potency [7] | outcome [3] | outcome [8] | Potency [9] | outcome [10] | outcome [11] | outcome [5] | outcome [6] | Potency [15] | Potency [16]

O=C(Nc1nc2ccccc2n1CCN1CCOCC1)c1cccc([N+](=O)[O-])c1
inactive: outcome [8] | Potency [4] | outcome [11] | outcome [5] | Potency [18] | outcome [6]

Nc1ccc(S(=O)(=O)Nc2ccnn2-c2ccccc2)cc1
inactive: Potency [7] | outcome [3] | outcome [8] | Potency [9] | outcome [10] | outcome [11] | outcome [5] | Potency [16]

N=c1nc(N2CCCCC2)cc(N)n1O
inactive: Potency [7] | outcome [3] | outcome [8] | Potency [9] | outcome [10] | outcome [11] | Potency [19] | outcome [5]
